Source: PubChem BioAssay
Shown are actives, neighbours in structure and some others; about 0.83% of the full set was active somewhere.
SRC1 inh: human NCOA1 inhibition; Q15788; HEK293 GAL4-SRC1 luciferase reporter, luminescence; inhibition, % at 3.6 µM; 360,000 tested, 0.12% active;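 active = inhibition above the campaign mean plus 3 SD, with each screening campaign given its own cutoff, cut at about 60% in these data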;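 also: 0% = DMSO treated cells and 100% = gossypol at 36 µM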
NCOA2 inhibitor: inhibits human steroid receptor coactivator 2; HEK293 GAL4-SRC2 luciferase reporter, luminescence; 370,000 tested, 0.17% active; Q15596; inhibition, % at 9 µM;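 active = inhibition above the mean inhibition of all tested compounds plus 3 SD, set per campaign, cut at about 52% in these data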;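 also: 0% = DMSO treated cells and 100% = cells given Gossypol at 36 µM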
Gli-Sufu block: Gli-Sufu pathway antagonism. Sufu-KO-LIGHT fibroblasts, Gli luciferase reporter luminescence. inhibition, % at 5 µM. 340,000 tested, 0.74% active;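 active = inhibition above about 55%, limit read from the data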;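 also: 0% = DMSO-treated cells and 100% = wells with medium but no cells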
NR5A2 inv ag: NR5A2 inverse agonism in reporter assay. HEK293T StAR-luciferase reporter, LRH-1 transfected, 24 h. O00482. inhibition, % at 3.6 µM. 360,000 tested, 0.13% active. AID 602396;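 active = inhibition above the mean inhibition of all tested compounds plus 3 SD, cut at about 73% in these data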;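 also: 0% = DMSO wells and 100% = reporter-only cells lacking LRH-1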
SRC3 inh: inhibitors of human steroid receptor coactivator 3 (SRC3). HEK293 GAL4-SRC3 luciferase reporter, luminescence. inhibition, % at 3.6 µM. 360,000 tested, 0.17% active;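 active = inhibition above a per-campaign cutoff, the mean of all compounds plus 3 SD, cut at about 60% in these data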;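 also: 0% = DMSO-treated cells and 100% = gossypol-treated cells at 36 µM; higher means less SRC3-driven luciferase light from the GAL4 reporter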
* hit, by the source's call; · = no result given.

SMILES	SRC1 inh	NCOA2 inhibitor	Gli-Sufu block	NR5A2 inv ag	SRC3 inh
O=C(Nc1ccc(OC(F)F)c(Cl)c1)Nc1ccc2c(c1)OCO2	-13	-31	-5	-42	-6
O=C(CCS(=O)(=O)c1ccccc1)Nc1ccc(F)cc1F	·	4	·	·	·
O=C(Nc1ccncc1)Nc1cccc(Cl)c1	-60	-9	-6	-6	-39
c1ccc2c(c1)CCN(c1nc3cc4c(cc3s1)OCCO4)C2	44	58*	18	37	32
CC(C)CNC(=O)OCc1cn(Cc2cc(F)ccc2F)nn1	·	-4	·	·	·
O=C(NCc1cccs1)c1nc2c(nnn2Cc2ccccc2Cl)c(=O)[nH]1	43	56*	-3	101*	90*
O=S(=O)(c1ccccc1)N1CCN(c2cc(-c3ccccc3)nc3ncnn23)CC1	-5	6	57*	17	11
CC(=O)c1sc(NC(=O)C2(F)C(F)(F)C(F)(F)C(F)(F)C(F)(F)C2(F)F)nc1C	41	34	75*	38	36
COc1cc(NS(C)(=O)=O)ccc1Nc1c2ccccc2nc2ccccc12	62*	-23	74*	46	64*
CC(=NNC(=S)N1CC2CCC(CC2)C1)c1ccncn1	21	-12	85*	-8	22
O=C(COc1ccc(Cl)cc1)NCCCNC(=O)c1cccnc1	12	12	-8	-1	-13
Cc1cc(C(=O)COC(=O)c2ccccc2Br)c(C)n1CC1CCCO1 (stereo not drawn)	82*	82*	76*	82*	84*
O=C(NN=Cc1ccc(-c2ccccc2)cc1)c1cc(-c2ccc(Cl)cc2)n[nH]1	·	-14	·	·	·
C[n+]1cc2c3c(ccc2c2ccc4cc5c(cc4c21)OCO5)OCO3	·	87*	·	·	·
Cc1cc(C)cc(N2CCCn3c2nc2c3c(=O)n(CC(=O)OCc3ccccc3)c(=O)n2C)c1	-2	·	9	-3	-7
S=C(NNc1ccnc2cc(Cl)ccc12)Nc1ccc(Cl)cc1Cl	7	-16	20	-5	-2
CC(C)=CCC[C@@]1(C(=O)O)[C@H]2CC=C(CO)[C@@H]1CC/C(C)=C/CC/C(C)=C/C2	·	36	·	·	·
O=C(NCCc1ccccc1)c1ccc2c(c1)OCCCO2	74*	88*	70*	78*	74*
COc1cc(OC)c2c(-c3cccc(-c4sccc4C(C)=O)c3)cc(=O)oc2c1	-29	17	67*	-11	18
CCCCCC(=O)NC1CCCCN(Cc2ccc(C)cc2)C1=O (stereo not drawn)	·	11	·	·	·
CCCCC(=O)Nc1cccc(-c2csc(-c3ccccc3)n2)c1	-17	-27	-38	-38	-22
NC(=O)c1ccc(N2CCN(S(=O)(=O)c3ccccc3)CC2)c([N+](=O)[O-])c1	30	31	56*	38	5
CCC(NC(=O)Nc1nnc(C(F)(F)F)s1)(C(F)(F)F)C(F)(F)F	56	24	-4	62	76*
Cc1ccc(SCC(=O)OC(C)C(=O)NC2(C#N)CCCCC2)cc1 (stereo not drawn)	-24	7	-3	-3	14
O=C(CCCOc1ccc(Cl)cc1Cl)N/N=C/c1ccc(Cl)cc1	-20	-40	-2	14	-12
SMILES	SRC1 inh	NCOA2 inhibitor	Gli-Sufu block	NR5A2 inv ag	SRC3 inh
COc1ccc(-c2csc(NC(=O)c3ccccc3NS(=O)(=O)c3ccc(F)c(F)c3)n2)cc1	64*	0	75*	87*	79*
O=C(NCCCN1CCOCC1)c1cccnc1	9	3	-10	8	8
O=S1(=O)c2ccc(N3CCCC3)cc2Oc2ccccc2CN1Cc1cn(Cc2ccccc2C(F)(F)F)nn1	·	13	·	·	·
Cc1cccc(-c2cccc3c4c([nH]c23)[C@@H]2C[C@H](N(C)C(=O)Nc3ccccc3C)[C@H]([C@H](C)O)C(=O)N2CC4)c1	·	9	·	·	·
Cn1c(/C(C#N)=C/c2ccc(-c3ccc(S(N)(=O)=O)cc3)o2)nc2ccccc21	38	-16	21	-15	68*
Cc1cccc(NS(=O)(=O)c2ccc(NC(=O)CN(c3cc([N+](=O)[O-])ccc3C)S(C)(=O)=O)cc2)c1	17	54*	20	19	40
O=C(N/N=C/c1c(O)ccc2ccccc12)c1cccc(C(F)(F)F)c1	70*	32	60*	16	74*
COc1ccc2cc3cc(C(=O)Nc4cc(OC)c(OC)c(OC)c4)oc3nc2c1	63*	24	11	46	45
COC(=O)[C@H](C(C)C)N1CCc2nnn(CC3CCCCC3)c2-c2ccccc2S1(=O)=O	·	1	·	·	·
O=C(Nc1nnc(-c2cccs2)o1)c1cccc(Oc2ccccc2)c1	-2	-15	3	11	-14
Cc1cccc(CNC(=S)OC2CCC23CCC(c2ccccc2)CC3)c1 (stereo not drawn)	·	15	·	·	·
CCCCN1C=CC(=C2C(=O)c3ccccc3C2=O)C=C1	44	76*	·	-9	60
O=C(NCCc1ccccc1)c1ccc2c(c1)OCCO2	48	76*	34	56	53
CC(C)(C)c1ccc(Oc2ccc(NC(=O)C3CC=CCC3C(=O)O)cc2)cc1 (stereo not drawn)	4	78*	-5	50	19
Nc1ncc([N+](=O)[O-])c(N2CCCCCC2)n1	65*	44	-26	27	54
Cc1oc2c(c1C(=O)NCc1cccnc1)C(=O)c1ccccc1C2=O	·	·	80*	·	·
CC(=O)N1c2ccc(S(=O)(=O)N3CCC(C(=O)Nc4cccc(Cl)c4)CC3)cc2CC1C (stereo not drawn)	-12	23	73*	15	2
CCc1ccc(-c2nc(CS(=O)CC(=O)NCc3ccccc3)c(C)o2)cc1 (stereo not drawn)	10	55*	23	24	-7
NC(=O)CC(NC(=O)c1ccccc1)c1ccc(N2CCN(c3ccccc3)CC2)c([N+](=O)[O-])c1 (stereo not drawn)	1	6	38	13	6
Nn1c(SCC(=O)NC2CCCCC2)nnc1-c1cc(-c2ccc(Cl)cc2)n[nH]1	·	-44	·	·	·
C=CCN=C1NN=C(c2cc(C)n(CC=C)c2C)CS1	71*	58*	71*	42	70*
COC(=O)[C@]12C[C@H](CC(=O)NCc3cccc(C(F)(F)F)c3)C(=O)N(CCC3=CCCCC3)C1=C[C@H](C1CCCC1)O[C@@H]2C	·	12	·	·	·
CCN1CCCCC(NC(=O)c2ccccc2)C1=O (stereo not drawn)	·	-28	·	·	·
NS(=O)(=O)c1ccc(Sc2nc3ccccc3s2)c([N+](=O)[O-])c1	24	39	14	56	62*
CCCCCCn1c2c(c(=N)c3c1CCC3)CCC2	67*	-8	89*	92*	75*
O=C(NC1CCCCC1)c1nn2c(C(F)(F)F)cc(-c3ccco3)nc2c1Br	6	1	17	1	-8
CNc1cccnc1C=NNC(N)=S	80*	34	84*	49	80*
CC(C)n1cnc2c(NCc3ccccc3)cc(N[C@H](C)CO)cc21	89*	·	1	90*	92*
CC(C)(C)c1cc(CCC(=O)NNC(=S)NC(=O)c2ccccc2)cc(C(C)(C)C)c1O	-13	·	59*	18	-3
